Potency and affinity values are given separately. Active and inactive are the calls of the source.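 The calls were made as follows, unless noted: active = fitted half-maximal concentration within the tested dose range, moderate curve steepness, a statistically real signal drop, and little compound fluorescence or tag-binding interference; inactive = the rest.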

In the first assay the target is Cell division control protein 42 homolog (Homo sapiens) (UniProt P60953). Briefly: inhibition of fluorescent GTP binding to constitutively active Cdc42 – biochemical, multiplex bead flow cytometry, Bodipy-FL-GTP, dose response (AID 1333). As to conditions: bead-based flow cytometry; series mostly up to 100 µM; GTP binding signal, percent: at the top concentration. For orientation: In flow cytometry, cells or beads pass a laser one at a time.
Sequence of Cell division control protein 42 homolog (Homo sapiens) (P60953 whole entry, looked up): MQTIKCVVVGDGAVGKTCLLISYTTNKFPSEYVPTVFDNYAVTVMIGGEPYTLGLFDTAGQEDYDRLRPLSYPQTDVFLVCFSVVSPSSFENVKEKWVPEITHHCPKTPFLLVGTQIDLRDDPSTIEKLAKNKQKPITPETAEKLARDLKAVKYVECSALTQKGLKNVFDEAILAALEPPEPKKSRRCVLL
`COc1ccc(-c2c3c(nc4sc5c(=O)[nH]c(C)nc5c24)CCC3)cc1`: the “GTP binding signal, percent” value was 31.5% (inactive).
`COc1cc(C)c2c(c1C=O)Oc1c(c(C)c(O)c3c1C(O)OC3=O)OC2=O` (stereo not drawn): the “GTP binding signal, percent” value is 65% (inactive).
On the same count and under the same terms, under `COc1ccc(/C=N/NC(=S)Nc2cc(S(=O)(=O)N3CCOCC3)ccc2N2CCOCC2)cc1O` stands 34.6% (inactive); under `O=C(O)CCCCCNS(=O)(=O)c1cccc2c1C(=O)c1ccccc1C2=O`, 21.8% (inactive).
On to `O=C(Nc1cnn(C23CC4CC(CC(C4)C2)C3)c1)c1cnn2cccnc12`, for which the “GTP binding signal, percent” value is 54.8% (inactive).
Still for that read-out and setting: under `CCOc1ccc(NC(=S)N=Nc2c(O)[nH]c3ccccc23)cc1` stands 54.3% (inactive); under `O=C(O)Cn1c(SCCOc2ccccc2Cl)nc2ccccc21`, 47% (inactive); under `COc1ccc(S(=O)(=O)N2CCOCC2)cc1C(=O)Nc1nc2ccccc2s1`, 33% (inactive).
For the compound `COC(=O)c1ccc(/C=N/Nc2nc(-c3ccc(Cl)cc3Cl)cs2)cc1`, the “GTP binding signal, percent” value is 58.6% (inactive).
As for `CN1/C(=C\C=C(/C#N)C(=O)Nc2ccc(Cl)cc2)C(C)(C)c2ccccc21`, the “GTP binding signal, percent” value is 62.2% (inactive).
With `COc1cccc(C2CC(c3ccccc3)=NN2S(=O)(=O)c2ccc(C)cc2)c1OC` (stereo not drawn), the “GTP binding signal, percent” value was 107% (inactive).
Turning to `Cc1cc(C)n2nc(SCCOc3ccccc3)nc2n1`, the “GTP binding signal, percent” value was 51.9% (inactive).
On to `Cc1nc(NC(=O)/C=C/c2ccc(Cl)cc2Cl)sc1C(=O)N(C)C`, for which the “GTP binding signal, percent” value was 28.4% (inactive).
On the same count and under the same terms, under `O=C1OC(c2ccc(F)cc2)=C/C1=C\c1ccc([N+](=O)[O-])o1` stands 68.5% (inactive); under `CC(=O)N1C(=O)/C(=C2\SC(=S)N(NC(=O)c3ccc(O)cc3)C2=O)c2ccccc21`, 45.7% (inactive); under `O=C(Cn1c(-c2cscn2)nc2ccccc21)Nc1cc(F)ccc1F`, 55.4% (inactive).
As to `COc1ccc(OC)c(C(C(=O)NCc2ccco2)N(C(=O)Cn2nnc3ccccc32)C2CC2)c1` (stereo not drawn), the “GTP binding signal, percent” value is 35.3% (inactive).
Still for that read-out and setting: under `Cc1ccc(-n2nc3c(SCCN4CCOCC4)nnc(C)c3c2C)cc1` stands 34.7% (inactive); under `Cc1cc2nc3c(=O)n(C4CCCCC4)c(=O)[nH]c3nc2cc1N`, 32.5% (inactive); under `COc1ccccc1OCCn1cc(C(=O)O)c2ccc(C)cc21`, 157% (inactive).
Turning to `Cc1cccc(C)c1CCNc1ncccc1C(=O)O`, the “GTP binding signal, percent” value is 208% (inactive).
The same measure, in the same setting: under `COc1cc(-c2cc(-c3ccc(O)cc3)nc(N)c2C#N)ccc1O` stands 50.2% (inactive); under `COc1ccc(-c2cc(C(F)(F)F)n3nc(C(=O)O)cc3n2)cc1OC`, 49.4% (inactive); under `Cc1ccc(/C=C2\SC(=S)N(C(Cc3ccccc3)C(=O)O)C2=O)cc1` (stereo not drawn), 26.7% (inactive).
Still for that read-out and setting: the value for `COc1ccc(S(=O)(=O)Cc2ccc(C(=O)N3CCN(c4cccc(C)c4C)CC3)o2)cc1` was 19.8% (inactive).
Same read-out and setting: the value for `Cc1ccc(C2=NN(CCC(=O)NCc3ccc4c(c3)OCO4)C(=O)CC2)cc1` was 32.7% (inactive); that for `Cc1ccc(CSc2ncccc2C(=O)O)cc1` was 52.7% (inactive); that for `O=C(O)c1cccc(-n2cccc2/C=C2/NC(=O)N(c3ccc(Cl)cc3)C2=O)c1` was 29.9% (inactive).
Turning to `CCN1C(=O)C(CC(=O)Nc2ccc(F)cc2)N(CCc2ccc(OC)cc2)C1=S` (stereo not drawn), the “GTP binding signal, percent” value was 52.4% (inactive).
On to `CCn1cc(C(=O)O)c(=O)c2cc(F)c(N/N=C/c3ccccc3)cc21`, for which the “GTP binding signal, percent” value was 33.7% (inactive).
On the same count and under the same terms, under `O=C(O)CC/C(=C\c1ccc(N2CCOCC2)c([N+](=O)[O-])c1)c1nc2ccccc2s1` stands 31.8% (inactive).
Still for that read-out and setting: the value for `O=C(COc1ncnc2cc([N+](=O)[O-])ccc12)NC(=O)NC1CCCCC1` was 50.7% (inactive); that for `COc1ccccc1OCc1cccc(C(=O)O)c1` was 54.7% (inactive); that for `COc1ccc(C(=O)O)c(OCc2c(C)cccc2C)c1` was 180% (inactive).
Still for that read-out and setting: under `O=C(NCc1cccs1)c1cccn2c(=O)c3sccc3nc12` stands 48.4% (inactive).
With `Cc1cc(NC(=O)/C(C#N)=C/c2ccc(-c3ccc(SC(F)F)cc3)o2)n(-c2ccccc2)n1`, the “GTP binding signal, percent” value is 75.8% (inactive).
Turning to `CCCOC(=O)NC1CCS(=O)(=O)C1` (stereo not drawn), the “GTP binding signal, percent” value was 49.3% (inactive).
For `Cc1nc(N/N=C/c2ccc(O)cc2)c2cnn(-c3ccccc3)c2n1`, the “GTP binding signal, percent” value is 52.7% (inactive).
In the case of `O=C(Nc1ccc(S(=O)(=O)N2CCCc3ccccc32)cc1)C1CCCO1` (stereo not drawn), the “GTP binding signal, percent” value is 57.3% (inactive).

For another assay the target is unchanged. Briefly: inhibition of fluorescent GTP binding to wildtype Cdc42 – biochemical, multiplex bead flow cytometry, Bodipy-FL-GTP, dose response (AID 1334;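 active = fitted half-maximal concentration within the tested range, moderate curve steepness, significant signal drop, and little compound fluorescence or bead-linkage interference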). As to conditions: bead-based flow cytometry, Bodipy-FL-GTP binding to GST-Cdc42; at 100 µM (top of the series) unless noted.
`COc1ccc(-c2c3c(nc4sc5c(=O)[nH]c(C)nc5c24)CCC3)cc1`: the fluorescence, percent of control (lower = inhibition) was found to be 38.2%.
The compound `COc1cc(C)c2c(c1C=O)Oc1c(c(C)c(O)c3c1C(O)OC3=O)OC2=O` (stereo not drawn) registered a fluorescence, percent of control (lower = inhibition) of 54.3%.
Still for that read-out and setting: the value for `COc1ccc(/C=N/NC(=S)Nc2cc(S(=O)(=O)N3CCOCC3)ccc2N2CCOCC2)cc1O` was 65.8%.
The same measure, in the same setting: the value for `O=C(O)CCCCCNS(=O)(=O)c1cccc2c1C(=O)c1ccccc1C2=O` was 32.5%.
Still for that read-out and setting: the value for `O=C(Nc1cnn(C23CC4CC(CC(C4)C2)C3)c1)c1cnn2cccnc12` was 41.2%; that for `CCOc1ccc(NC(=S)N=Nc2c(O)[nH]c3ccccc23)cc1` was 35.5%; that for `O=C(O)Cn1c(SCCOc2ccccc2Cl)nc2ccccc21` was 60.2%.
`COc1ccc(S(=O)(=O)N2CCOCC2)cc1C(=O)Nc1nc2ccccc2s1` showed a fluorescence, percent of control (lower = inhibition) of 46.1%.
Consider `COC(=O)c1ccc(/C=N/Nc2nc(-c3ccc(Cl)cc3Cl)cs2)cc1`, for which the fluorescence, percent of control (lower = inhibition) was found to be 39.1%.
For the compound `CN1/C(=C\C=C(/C#N)C(=O)Nc2ccc(Cl)cc2)C(C)(C)c2ccccc21`, the fluorescence, percent of control (lower = inhibition) was found to be 76.8%.
Still for that read-out and setting: under `COc1cccc(C2CC(c3ccccc3)=NN2S(=O)(=O)c2ccc(C)cc2)c1OC` (stereo not drawn) stands 93.3%; under `Cc1cc(C)n2nc(SCCOc3ccccc3)nc2n1`, 31.1%; under `Cc1nc(NC(=O)/C=C/c2ccc(Cl)cc2Cl)sc1C(=O)N(C)C`, 45%.
Turning to `O=C1OC(c2ccc(F)cc2)=C/C1=C\c1ccc([N+](=O)[O-])o1`, the fluorescence, percent of control (lower = inhibition) worked out at 49.1%.
Still for that read-out and setting: under `CC(=O)N1C(=O)/C(=C2\SC(=S)N(NC(=O)c3ccc(O)cc3)C2=O)c2ccccc21` stands 31.6%.
The same measure, in the same setting: under `O=C(Cn1c(-c2cscn2)nc2ccccc21)Nc1cc(F)ccc1F` stands 33.9%; under `COc1ccc(OC)c(C(C(=O)NCc2ccco2)N(C(=O)Cn2nnc3ccccc32)C2CC2)c1` (stereo not drawn), 47.2%; under `Cc1ccc(-n2nc3c(SCCN4CCOCC4)nnc(C)c3c2C)cc1`, 49%.
Same read-out and setting: under `Cc1cc2nc3c(=O)n(C4CCCCC4)c(=O)[nH]c3nc2cc1N` stands 42.7%.
The compound `COc1ccccc1OCCn1cc(C(=O)O)c2ccc(C)cc21` showed a fluorescence, percent of control (lower = inhibition) of 47.9%.
Regarding `Cc1cccc(C)c1CCNc1ncccc1C(=O)O`, the fluorescence, percent of control (lower = inhibition) came to 76.7%.
On the same count and under the same terms, the value for `COc1cc(-c2cc(-c3ccc(O)cc3)nc(N)c2C#N)ccc1O` was 28%; that for `COc1ccc(-c2cc(C(F)(F)F)n3nc(C(=O)O)cc3n2)cc1OC` was 30.7%; that for `Cc1ccc(/C=C2\SC(=S)N(C(Cc3ccccc3)C(=O)O)C2=O)cc1` (stereo not drawn) was 28.1%.
Still for that read-out and setting: the value for `COc1ccc(S(=O)(=O)Cc2ccc(C(=O)N3CCN(c4cccc(C)c4C)CC3)o2)cc1` was 41.5%; that for `Cc1ccc(C2=NN(CCC(=O)NCc3ccc4c(c3)OCO4)C(=O)CC2)cc1` was 51.3%; that for `Cc1ccc(CSc2ncccc2C(=O)O)cc1` was 67.9%.
Still for that read-out and setting: the value for `O=C(O)c1cccc(-n2cccc2/C=C2/NC(=O)N(c3ccc(Cl)cc3)C2=O)c1` was 22.7%; that for `CCN1C(=O)C(CC(=O)Nc2ccc(F)cc2)N(CCc2ccc(OC)cc2)C1=S` (stereo not drawn) was 33.8%.
`CCn1cc(C(=O)O)c(=O)c2cc(F)c(N/N=C/c3ccccc3)cc21` returned a fluorescence, percent of control (lower = inhibition) of 45.9%.
As to `O=C(O)CC/C(=C\c1ccc(N2CCOCC2)c([N+](=O)[O-])c1)c1nc2ccccc2s1`, the fluorescence, percent of control (lower = inhibition) is 28.1%.
The same measure, in the same setting: the value for `O=C(COc1ncnc2cc([N+](=O)[O-])ccc12)NC(=O)NC1CCCCC1` was 31.6%.
Still for that read-out and setting: the value for `COc1ccccc1OCc1cccc(C(=O)O)c1` was 64.9%; that for `COc1ccc(C(=O)O)c(OCc2c(C)cccc2C)c1` was 59%.
Still for that read-out and setting: the value for `O=C(NCc1cccs1)c1cccn2c(=O)c3sccc3nc12` was 32.6%; that for `Cc1cc(NC(=O)/C(C#N)=C/c2ccc(-c3ccc(SC(F)F)cc3)o2)n(-c2ccccc2)n1` was 75.1%.
The compound `CCCOC(=O)NC1CCS(=O)(=O)C1` (stereo not drawn) yielded a fluorescence, percent of control (lower = inhibition) of 99.8%.
Regarding `Cc1nc(N/N=C/c2ccc(O)cc2)c2cnn(-c3ccccc3)c2n1`, the fluorescence, percent of control (lower = inhibition) is 30.2%.
With `O=C(Nc1ccc(S(=O)(=O)N2CCCc3ccccc32)cc1)C1CCCO1` (stereo not drawn), the fluorescence, percent of control (lower = inhibition) is 33.2%.

(Values after PubChem BioAssay.)
